# Inconclusive results are not listed. Entries that show only a call come without a potency. Where a structure was tested more than once in an assay, its records may differ in their call. Activity calls are given as the source filed them. The call rests on the fitted dose curve; in most records, active means well fitted inhibition curve with a large enough effect; inconclusive means small, poorly fitted or top-dose-only effect; inactive means flat fitted curve, though single readings scatter.
# Test system: CP250
# Test: qHTS profiling for inhibitors of Plasmodium falciparum proliferation (AID 504749); further: nearly all actives have a fitted effect of over 60% in size
# Details: P. falciparum in erythrocytes, SYBR Green DNA, 72 h; series mostly up to 28.7 µM
# Summary of the method: (§1)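 SYBR Green fluorescence (ex 485 nm, em 535 nm) reports parasite DNA after 72 h compound exposure of infected red cells at 0.3% parasitemia, 2.5% hematocrit; signal normalized to 0.29 uM artemisinin and vehicle wells.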
# Potency means the concentration at half of the fitted maximal effect.
row,SMILES,Potency
1,O=C(CCl)c1ccc(Oc2ccc(C(=O)CCl)cc2)cc1,inactive
2,O=[N+]([O-])c1ccc(F)c([N+](=O)[O-])c1,inactive
3,N#CC1(N2CCCCC2)CCCCC1,inactive
4,CN1C2CCC1CC(OC(c1ccccc1)c1ccc(Cl)cc1)C2 (configuration not stated),10 µM (active)
5,O=[N+]([O-])C(Br)(CO)CO,inactive
6,Clc1ccccc1Cl,inactive
7,CC(C)Nc1ccc(Nc2ccccc2)cc1,5.01 µM (active)
8,CC(=O)O[C@H]1CC[C@H]2[C@@H]3CCC4=CC(=O)CCC4=C3C=C[C@]12C,inactive
9,CCCC(C)(COC(N)=O)COC(=O)NC1CC1 (configuration not stated),inactive
10,CNC1(c2ccccc2Cl)CCCCC1=O (configuration not stated),inactive
11,FC(F)OC(F)(F)C(F)Cl (configuration not stated),inactive
12,O=C/C=C/c1ccccc1,inactive
13,S=C(S)N1CCNCC1,inactive
14,CNC(C)C(O)c1ccc(O)cc1 (configuration not stated),inactive
15,CCCCCCCCOC(=O)c1ccccc1C(=O)OCCCCCCCC,inactive
16,[O]=[Cr](=[O])([OH])[O][Cr](=[O])(=[O])[OH],inactive
17,CCCCCl,inactive
18,ClC(Cl)(Cl)Cl,inactive
19,CC(C)(C)c1cc(O)ccc1O,7.94 µM (active)
20,O=C1C2CC=CCC2C(=O)N1SC(Cl)(Cl)Cl (configuration not stated),inactive

row,SMILES,Potency
1,CCOC(=O)c1ccccc1C(=O)OCC,inactive
2,NCC(O)c1cccc(O)c1 (configuration not stated),inactive
3,O=C(OCCN1CCCCC1)C(O)(c1ccccc1)c1ccccc1,inactive
4,c1ccc2cc(CC3=NCCN3)ccc2c1,inactive
5,CCCCCCCCCC(=O)O[C@H]1CC[C@H]2[C@@H]3CCC4=CC(=O)CC[C@]4(C)[C@H]3CC[C@]12C,inactive
6,O=[N+]([O-])c1ccccc1,inactive
7,O=C(CS(=O)C(c1ccccc1)c1ccccc1)NO (configuration not stated),inactive
8,CC(Cc1ccccc1)NC=O (configuration not stated),inactive
9,ClC1C(Cl)C(Cl)C(Cl)C(Cl)C1Cl (configuration not stated),inactive
10,O=CC=O,inactive
11,COC([CH2][Hg])CNC(=O)c1ccccc1OCC(=O)O (configuration not stated),inactive
12,C[N+]1(C)C2CCC1CC(OC(=O)c1c[nH]c3ccccc13)C2 (configuration not stated),inactive
13,CC(=O)OO,inactive
14,[N-]=[N+]=CC(=O)OCC(N)C(=O)O (configuration not stated),inactive
15,CCC1(C)CC(=O)NC(=O)C1,inactive
16,O=C(O)C(Cl)(Cl)Cl,inactive
17,C#CC(C)(O)CC (configuration not stated),inactive
18,O=S(=O)(O)c1cc(O)ccc1O,inactive
19,N#CN,inactive

# Test system: CP252
# Test: as above
# Details: P. falciparum in erythrocytes, SYBR Green DNA, 72 h; series mostly up to 28.7 µM
# Summary of the method: as §1
row,SMILES,Potency
1,O=C(CCl)c1ccc(Oc2ccc(C(=O)CCl)cc2)cc1,inactive
2,O=[N+]([O-])c1ccc(F)c([N+](=O)[O-])c1,inactive
3,N#CC1(N2CCCCC2)CCCCC1,inactive
4,CN1C2CCC1CC(OC(c1ccccc1)c1ccc(Cl)cc1)C2 (configuration not stated),7.94 µM (active)
5,O=[N+]([O-])C(Br)(CO)CO,inactive
6,Clc1ccccc1Cl,inactive
7,CC(C)Nc1ccc(Nc2ccccc2)cc1,7.08 µM (active)
8,CC(=O)O[C@H]1CC[C@H]2[C@@H]3CCC4=CC(=O)CCC4=C3C=C[C@]12C,inactive
9,CCCC(C)(COC(N)=O)COC(=O)NC1CC1 (configuration not stated),inactive
10,CNC1(c2ccccc2Cl)CCCCC1=O (configuration not stated),inactive
11,FC(F)OC(F)(F)C(F)Cl (configuration not stated),inactive
12,O=C/C=C/c1ccccc1,inactive
13,S=C(S)N1CCNCC1,inactive
14,CNC(C)C(O)c1ccc(O)cc1 (configuration not stated),inactive
15,CCCCCCCCOC(=O)c1ccccc1C(=O)OCCCCCCCC,inactive
16,[O]=[Cr](=[O])([OH])[O][Cr](=[O])(=[O])[OH],inactive
17,CCCCCl,inactive
18,ClC(Cl)(Cl)Cl,inactive
19,CC(C)(C)c1cc(O)ccc1O,8.91 µM (active) and inactive
20,O=C1C2CC=CCC2C(=O)N1SC(Cl)(Cl)Cl (configuration not stated),inactive

row,SMILES,Potency
1,CCOC(=O)c1ccccc1C(=O)OCC,inactive
2,NCC(O)c1cccc(O)c1 (configuration not stated),inactive
3,O=C(OCCN1CCCCC1)C(O)(c1ccccc1)c1ccccc1,inactive
4,c1ccc2cc(CC3=NCCN3)ccc2c1,inactive
5,CCCCCCCCCC(=O)O[C@H]1CC[C@H]2[C@@H]3CCC4=CC(=O)CC[C@]4(C)[C@H]3CC[C@]12C,inactive
6,O=[N+]([O-])c1ccccc1,inactive
7,O=C(CS(=O)C(c1ccccc1)c1ccccc1)NO (configuration not stated),inactive
8,CC(Cc1ccccc1)NC=O (configuration not stated),inactive
9,ClC1C(Cl)C(Cl)C(Cl)C(Cl)C1Cl (configuration not stated),inactive
10,O=CC=O,inactive
11,COC([CH2][Hg])CNC(=O)c1ccccc1OCC(=O)O (configuration not stated),inactive
12,C[N+]1(C)C2CCC1CC(OC(=O)c1c[nH]c3ccccc13)C2 (configuration not stated),inactive
13,CC(=O)OO,inactive
14,[N-]=[N+]=CC(=O)OCC(N)C(=O)O (configuration not stated),inactive
15,CCC1(C)CC(=O)NC(=O)C1,inactive
16,O=C(O)C(Cl)(Cl)Cl,inactive
17,C#CC(C)(O)CC (configuration not stated),inactive
18,O=S(=O)(O)c1cc(O)ccc1O,inactive
19,N#CN,inactive

# Test system: CP256
# Test: as above
# Details: P. falciparum in erythrocytes, SYBR Green DNA, 72 h; series mostly up to 28.7 µM
# Summary of the method: as §1
row,SMILES,Potency
1,O=C(CCl)c1ccc(Oc2ccc(C(=O)CCl)cc2)cc1,inactive
2,O=[N+]([O-])c1ccc(F)c([N+](=O)[O-])c1,inactive
3,N#CC1(N2CCCCC2)CCCCC1,inactive
4,CN1C2CCC1CC(OC(c1ccccc1)c1ccc(Cl)cc1)C2 (configuration not stated),7.08 µM (active)
5,O=[N+]([O-])C(Br)(CO)CO,inactive
6,Clc1ccccc1Cl,inactive
7,CC(C)Nc1ccc(Nc2ccccc2)cc1,7.94 µM (active)
8,CC(=O)O[C@H]1CC[C@H]2[C@@H]3CCC4=CC(=O)CCC4=C3C=C[C@]12C,inactive
9,CCCC(C)(COC(N)=O)COC(=O)NC1CC1 (configuration not stated),inactive
10,CNC1(c2ccccc2Cl)CCCCC1=O (configuration not stated),inactive
11,FC(F)OC(F)(F)C(F)Cl (configuration not stated),inactive
12,O=C/C=C/c1ccccc1,inactive
13,S=C(S)N1CCNCC1,inactive
14,CNC(C)C(O)c1ccc(O)cc1 (configuration not stated),inactive
15,CCCCCCCCOC(=O)c1ccccc1C(=O)OCCCCCCCC,inactive
16,[O]=[Cr](=[O])([OH])[O][Cr](=[O])(=[O])[OH],inactive
17,CCCCCl,inactive
18,ClC(Cl)(Cl)Cl,inactive
19,CC(C)(C)c1cc(O)ccc1O,11.2 µM (active)
20,O=C1C2CC=CCC2C(=O)N1SC(Cl)(Cl)Cl (configuration not stated),inactive

row,SMILES,Potency
1,CCOC(=O)c1ccccc1C(=O)OCC,inactive
2,NCC(O)c1cccc(O)c1 (configuration not stated),inactive
3,O=C(OCCN1CCCCC1)C(O)(c1ccccc1)c1ccccc1,inactive
4,c1ccc2cc(CC3=NCCN3)ccc2c1,inactive
5,CCCCCCCCCC(=O)O[C@H]1CC[C@H]2[C@@H]3CCC4=CC(=O)CC[C@]4(C)[C@H]3CC[C@]12C,inactive
6,O=[N+]([O-])c1ccccc1,inactive
7,O=C(CS(=O)C(c1ccccc1)c1ccccc1)NO (configuration not stated),inactive
8,CC(Cc1ccccc1)NC=O (configuration not stated),inactive
9,ClC1C(Cl)C(Cl)C(Cl)C(Cl)C1Cl (configuration not stated),inactive
10,O=CC=O,inactive
11,COC([CH2][Hg])CNC(=O)c1ccccc1OCC(=O)O (configuration not stated),inactive
12,C[N+]1(C)C2CCC1CC(OC(=O)c1c[nH]c3ccccc13)C2 (configuration not stated),inactive
13,CC(=O)OO,inactive
14,[N-]=[N+]=CC(=O)OCC(N)C(=O)O (configuration not stated),inactive
15,CCC1(C)CC(=O)NC(=O)C1,inactive
16,O=C(O)C(Cl)(Cl)Cl,inactive
17,C#CC(C)(O)CC (configuration not stated),inactive
18,O=S(=O)(O)c1cc(O)ccc1O,inactive
19,N#CN,inactive

# From PubChem BioAssay (NCATS)
